# Screens from PubChem BioAssay.
# Compounds with a hit are over-represented: about 1.7% of the library has one in this group of screens.
# aDG glyco up: alpha-DG glycosylation activation | hit rate 0.22% among 360,000 | Pro5-aDG cells, alpha-DG glycosylation AlphaScreen (IIH6); 0% Pro5, 100% B10-LARGE cell signal | activation, % at 10 µM;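 active = activation of at least 8% versus controls, or a plate z-score of at least 8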;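 also: Pro5 are CHO cells carrying HIG-tagged alpha-DG that lacks glycosylation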
# ARNT TACC3 PPI: disrupts binding between human ARNT and TACC3. Q9Y6A5. hit rate 0.66% among 390,000. AID 623870. inhibition, % at 9.99 µM. AlphaScreen His-ARNT PAS-B/GST-TACC3 binding, luminescence; TACC3 fragment carries E629A point mutation;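 active = mean inhibition of replicates at least 50% and at least half of replicates each reaching 50%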;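 also: 0% = complete ARNT plus TACC3 wells and 100% = ARNT alone without TACC3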
# Vif inh: HIV Vif inhibition; HEK293T cells, Vif self-association by quenched fluorescence, imaging, 24 h; inhibition, % at 7.49 µM; hit rate 0.35% among 340,000; AID 602346; in the data active = inhibition above about 50%, passing the limit was not always enough
# Cardio protect: modulators protecting cardiomyocytes from myocardial damage | H9c2 cardiomyocytes, H2O2 injury protection, ATPLite, 2 h | protection from H2O2 cell death, % at 20 µM | hit rate 0.63% among 360,000 | AID 588492;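 active = compounds giving at least 50% protection of heart cells from peroxide-induced death in the single-dose screen, raw or plate-pattern-corrected value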;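 also: 0% = DMSO wells with peroxide and 100% = DMSO wells without peroxide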
# Glyco luc inh: N-linked glycosylation inhibition. D54 ERlucT glycosylation luciferase reporter, 24 h; percent of 100 nM tunicamycin response. reporter increase, % at 12.5 µM. hit rate 0.23% among 360,000;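 active = mean luciferase reporter signal, scaled so untreated is 0 and the glycosylation-blocking control 100, at or above a set limit in every replicate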;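 also: luciferase carries N-glycosylation sites so blocking glycosylation raises the light; 0% = median of neutral control wells and 100% = median of 100 nM tunicamycin wells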
# aDG glyco conf: confirmation of alpha dystroglycan glycosylation activators; AID 651671; activation, % at 10 µM (by protocol); shares compounds with aDG glyco up; hit rate 17% among 600; Pro5-aDG cells, alpha-DG glycosylation, IIH6 AlphaLISA; scaled to LARGE-overexpressing B10 cells as 100%;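 active = activation of at least 7% in one or more replicates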;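 also: cells exposed to compound for two days before detection; 0% = DMSO-treated Pro5 cells and 100% = DMSO-treated B10-LARGE cells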
# Starred values were filed as active, the others as inactive; · = no result shown.
SMILES,aDG glyco up,ARNT TACC3 PPI,Vif inh,Cardio protect,Glyco luc inh,aDG glyco conf
CC(C(=O)Nc1cccnc1)N1C(=O)c2ccccc2C1=O (configuration not stated),0,4,-9,2,3,·
CCCCc1c(-c2ccccc2OC)ncn1Cc1cccc(-c2ccccc2)c1,11*,·,·,·,·,1
C[C@H]1CN([C@@H](C)CO)S(=O)(=O)c2ccc(/C=C/c3ccccc3)cc2O[C@H]1CN(C)C(=O)c1cccnc1,·,-3,·,·,·,·
Cc1onc(-c2ccccc2)c1CNS(=O)(=O)c1ccccc1[N+](=O)[O-],2.6*,-11,-5,-6,0,-1
CCOC(=O)C1CCN(S(=O)(=O)c2cccc(-c3cn4cccnc4n3)c2)CC1,0,-9,-14,-25,-1,·
Cc1ccc(S(=O)(=O)N(C)C)cc1NC(=O)C1CCCCN1S(=O)(=O)c1ccccc1 (configuration not stated),2.9*,·,6,1,-2,-1
Cc1c(O)cc2c(c1O)C(=O)CC(c1ccc(O)cc1)O2 (configuration not stated),4.7*,-1,10,1,0,-1
Nc1nc(Cl)cc(N2CCC(c3cc(-c4ccc(Cl)cc4Cl)n[nH]3)CC2)n1,11*,-13,-5,-17,2,1
O=C(CCC(=O)Nc1ccc(Br)cc1)N/N=C/c1ccccc1O,0,-6,-2,42,-2,·
Cn1nccc1C(=O)Nc1cc(Cl)ccc1Cl,2.7*,·,22,-2,0,-1
COCCNC(=O)C[C@@H]1CC[C@H](NC(=O)NC2CCCCC2)[C@@H](CO)O1,·,-12,·,·,·,·
Cc1ccc(C)c(NC(=O)CSc2nc3ccccc3nc2N2CCOCC2)c1,0,2,14,1,0,·
CCOC(=O)C1CCCN(S(=O)(=O)c2ccc(S(=O)(=O)N3CCCC3)cc2)C1 (configuration not stated),4.5*,-13,-9,-9,1,0
Cc1nnc(SCC(=O)NC2CCCc3ccccc32)n1-c1ccccc1 (configuration not stated),7.0*,-4,11,7,0,1
O=C(Nc1ccccc1)N1CCCCN2[C@@H](CO)[C@@H](c3ccc(C#CC4CC4)cc3)[C@@H]2C1,·,18,·,·,·,·
CC(C)(C)C1=Nn2c(nnc2-c2ccco2)SC1,0,-7,2,2,1,·
O=C(CCn1cnc(-c2ccccc2)c1-c1ccccc1)N/N=C/c1ccc(O)cc1,0,0,-21,8,6,·
O=C(Nc1nnc(S(=O)(=O)N2CCOCC2)s1)c1ccc(F)cc1,8.7*,-2,19,-1,1,-1
CO[C@@H]1CN(C)C(=O)c2ccc(NC(=O)C3CCC3)cc2OC[C@@H](C)N(C(=O)c2ccccc2)C[C@H]1C,·,-5,·,·,·,·
Oc1c(Br)cc(Br)cc1/C=N/Nc1ccc(Cl)nn1,0,3,-2,37,-10,·
Cc1c(NS(=O)(=O)c2ccc3c(c2)n(C)c(=O)n3C)c(=O)n(-c2ccccc2)n1C,0,-4,0,3,4,·
Cc1ccc(Nc2ncnc3ccccc23)cc1,0,·,4,-8,-4,·
Cc1c(C#N)c(N)nc2c3c(sc12)NC(=O)CC3c1ccc(F)cc1 (configuration not stated),0,-4,-4,37,9,·
N/C(=N\OC(=O)Nc1ccccc1)c1ncc([N+](=O)[O-])s1,2.8*,-1,16,-16,16,3.3*
COc1ccc2sc(/C=C/c3ccccc3O)[n+](C)c2c1,11*,6,2,-8,0,1
SMILES,aDG glyco up,ARNT TACC3 PPI,Vif inh,Cardio protect,Glyco luc inh,aDG glyco conf
CC(=O)c1c(COC(=O)c2ccc(C)cc2)nc2ccccc2[n+]1[O-],2.8*,·,-2,-4,0,-1
CC(CNC(=O)c1cc(COc2ccc3ncccc3c2)on1)c1ccccc1 (configuration not stated),4.7*,0,·,-17,·,2
CC[C@]12c3[nH]c4ccc(Cl)cc4c3CCN1C(=O)[C@@H](CC(=O)NCCc1ccccn1)C[C@@H]2C(=O)N1CCN(C(=O)C2CC2)CC1,7.9*,3,-13,-2,1,2
O=C(CN1C(=O)c2ccccc2S1(=O)=O)NCCSCc1ccco1,80*,1,5,2,-2,0
Cc1noc(C)c1CSc1nc2ccccc2c(=O)n1-c1ccccc1,0,-13,8,27,21,·
CCN(CC)C(=O)NCc1c(C)cc(C)cc1C,47*,-3,9,14,-2,-1
